Test results published in PubChem BioAssay (Tox21).
Results filed as inconclusive are left out. Activity calls are given as the source filed them. Calls come from the whole dose curve; as a rule, active = well fitted inhibition curve with a large enough effect in the signal ratio in the repeat runs (not every such curve was filed as active); inconclusive = weak or mixed curves, or effect the other way; inactive = no such curve, though single readings can be large or run the other way; the % refers to the signal ratio.

biological target: Vitamin D3 receptor (Homo sapiens) (UniProt P11473); assay: qHTS assay to identify small molecule antagonists of the vitamin D receptor (VDR) signaling pathway (AID 743223); conditions: VDR-UAS-bla HEK293T, beta-lactamase FRET ratio, 16 h; series mostly up to 61 µM
How it was run: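 Agonist 1alpha,25-dihydroxyvitamin D3 (3 nM in well) was added with each compound to VDR-bla cells preincubated 4 h. Cells stood 16 h at 37C, then FRET substrate 2 h at room temperature; fluorescence intensity recorded.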
% is set by controls: 0 for no effect and ±100 for the full control effect.

Sequence of Vitamin D3 receptor (Homo sapiens) (P11473 whole entry, looked up): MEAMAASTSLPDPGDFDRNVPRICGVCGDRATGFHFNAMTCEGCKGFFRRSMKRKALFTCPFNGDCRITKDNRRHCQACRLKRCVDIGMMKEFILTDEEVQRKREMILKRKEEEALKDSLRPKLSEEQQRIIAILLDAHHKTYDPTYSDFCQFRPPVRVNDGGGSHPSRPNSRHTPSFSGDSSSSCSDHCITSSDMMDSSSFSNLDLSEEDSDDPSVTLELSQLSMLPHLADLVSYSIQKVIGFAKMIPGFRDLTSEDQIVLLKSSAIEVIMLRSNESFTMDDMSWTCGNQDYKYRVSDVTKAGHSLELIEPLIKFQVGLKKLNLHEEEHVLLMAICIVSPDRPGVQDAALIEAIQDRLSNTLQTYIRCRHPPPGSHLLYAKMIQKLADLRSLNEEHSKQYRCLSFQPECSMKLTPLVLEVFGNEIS

Compound | outcome | activity change, negative = inhibition
CC(=O)Nc1cccc(N)c1 | inactive | –
CC(C)(C)N | inactive | –
CC(C)(C)NCC(O)COc1ccc(NC(=O)NC2CCCCC2)cc1 (stereo unspecified) | inactive | –
CCCCCCCCCCCCCCCCCCCl | – | 1.88% [at 6.95 µM] (inactive)
O=C(c1ccc(Cl)cc1)c1ccc(Cl)cc1 | inactive | –
CC(C)C/C=C(\C=O)c1ccccc1 | inactive | –
CCCc1nc(C)c2c(=O)[nH]c(-c3cc(S(=O)(=O)N4CCN(CC)CC4)ccc3OCC)nn12 | inactive | –
CCOc1ccc2c(c1)C(C)CC(C)(C)N2 (stereo unspecified) | inactive | –
O=P(c1ccccc1)(c1ccccc1)c1ccccc1 | inactive | –
Cc1ccc(NC=O)c(C)c1 | inactive | –
CCC1=C(C)CN(C(=O)NCCc2ccc(S(=O)(=O)NC(=O)NC3CCC(C)CC3)cc2)C1=O (stereo unspecified) | inactive | –
CCCCOC(=O)C(C)Oc1ccc(Oc2ccc(C(F)(F)F)cn2)cc1 (stereo unspecified) | inactive | –
CCCCCO | inactive | –
O=c1[nH]nc(-c2ccc([N+](=O)[O-])o2)o1 | inactive | –
Clc1cccc(C(c2ccc3nc[nH]c3c2)n2ccnc2)c1 (stereo unspecified) | inactive | –
O=C(O)c1ccncc1 | inactive | –
O=[N+]([O-])c1ccccc1CCO | inactive | –
O=c1[nH][nH]c2ccccc12 | inactive | –
CCc1c(C)[nH]c2c1C(=O)C(CN1CCOCC1)CC2 (stereo unspecified) | inactive | –
Cc1nc(C)c(C)nc1C | inactive | –
O=Cc1ccc([N+](=O)[O-])cc1 | inactive | –
C=CCCC | inactive | –
C1CCN(CN2CCCCC2)CC1 | inactive | –
CC(C)=CCC/C(C)=C/C=N/O | inactive | –
Cc1ccccc1CCO | inactive | –
OCCCO | inactive | –
